# Reference: PubChem BioAssay AID1508600 (Functional Genomics Laboratory (NCATS/FGL), 2020)
# The campaign covered roughly 53,000 sequences. About 3,700 (7%) were called active.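 How the source made its calls: active means gene knockdowns whose robust z-score for IL-1 alpha signal is at least 2 or at most -2, so actives lie on both sides; inactive means the rest.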 The full list was thinned out, with actives kept by preference.
# Assay: Components of the Cytosolic LPS Sensing Pathway: Gene Identification via Genome-wide siRNA Screen;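 further: robust z of the log signal after scaling to non-targeting control siRNA wells of the plate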
# Settings: RAW264.7 macrophages, IL-1a HTRF, actives lie on both sides, screened at 100 nM (by protocol), cells primed 5 h with Pam3CSK4 first
# How it was run: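 Supernatant IL-1a by HTRF from RAW264.7 cells primed with Pam3CSK4 (5 hours) and transfected with LipidA (24 hour) after 48h siRNA knockdown at 100 nM; cell viability checked with CellTiter-Glo.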
row,Sequence,z-score
1,CCUGUUACCCUAUAUUUUGTT against Vmn1r82,-1.02 (inactive)
2,GGUUGUGCAGUUUUAUUUCTT against Tceal1,-0.176 (inactive)
3,GCUUACCUUUGGAUUCAAATT against Cd68,-0.446 (inactive)
4,GCAACAUGUAGGCAACAUCTT against Tmx2,-0.179 (inactive)
5,GCACUUUGUGCUAGAUGAATT against Ddx39a,-0.688 (inactive)
6,GGAGUCAUAUGCACAGAUCTT against Tcte3,-0.706 (inactive)
7,GCAAUAAGGGCAUUAUAAATT against Wdhd1,-0.407 (inactive)
8,CGACCACAUUAUUGGGUUUTT against Senp8,2.62 (active)
9,GCGAACUUUUACAUUUCGATT against Gmpr,0.272 (inactive)
10,CCCUGAACCCUAACAUCACTT against Tcirg1,0.593 (inactive)
11,GGGACUUAAGUGAAGUUCATT against Ogfod2,0.232 (inactive)
12,CCAUCGACUGUUUCAUCCUTT against Olfr987,-0.915 (inactive)
13,GGUCGUGUACAAGUACAUATT against Mrps24,2.24 (active)
14,GGAGCUAACUGUCAAUGGATT against Usp17la,2.8 (active)
15,CCUACUCUCUAGAAAAGGATT against Olfr1006,-1.76 (inactive)
16,CGCAGAGAAGGUCAUUAAATT against Il1f5,0.519 (inactive)
17,GGCAUUCUGAAAACAACUCTT against Hvcn1,2.02 (active)
18,CCUGUGGGACUCAAUGUUGTT against 2310039H08Rik,-0.722 (inactive)
19,GGAAGAUAUUGCUGUUGGATT against Mbd4,0.823 (inactive)
20,GGCCCAAGAGCAUUCUGGATT against Slc25a19,0.552 (inactive)
21,GGCGAGAAACCUUUCAGAUTT against Zic4,4.72 (active)
22,GGCGGAUACUUGAUCGAAATT against Exoc3,2.41 (active)

row,Sequence,z-score
1,GGGAAAAUGGAAAAUACAUTT against Emc3,2.59 (active)
2,GGUUUCCUUUGUCUGUUUUTT against 9530091C08Rik,-0.509 (inactive)
3,GCGUGUCCUAUAGCAUCUGTT against Cela1,-0.106 (inactive)
4,GCCACUGUCACUUUUGUACTT against Arl11,-1.08 (inactive)
5,GGAUUUAACCCUGAGAUACTT against Grpel2,0.621 (inactive)
6,GGCUGUGAUUGGCAAUCUATT against 6430548M08Rik,-3.04 (active)
7,GGAGGACAUGGACACAGUCTT against Slc39a7,-0.805 (inactive)
8,GGAUGUGAUGACUCAUUUUTT against Zbtb8os,0.976 (inactive)
9,CGGGCAGCUAGAUUUCCAATT against S100a11,2.86 (active)
10,GCAGUCUCCAAUUGAGAUUTT against Car13,-0.0313 (inactive)
11,GGUUCUGACCACCUACAUATT against Htr3a,-1.62 (inactive)
12,GGUUUGUGGAUGACAACGGTT against Mtf1,0.216 (inactive)
13,GGCUGAAAAUGGGAAGCUUTT against Gm5069,0.0536 (inactive)
14,GGUAAUGGAAAUGAACAAATT against Zfp353-ps,0.381 (inactive)
15,GCUAUAGACAAGGAGAGUATT against Galnt6,0.62 (inactive)
16,GGAGCAUUUUCCAGUUGAGTT against Mrps35,2.41 (active)
17,GCUAGCUGUUGUAAAAGAATT against Gm4841,-0.507 (inactive)
18,GGAAGAGGUUAGCAAGCAUTT against Iws1,2.27 (active)
19,CCUAAUACCUUCAGUGUUCTT against Ptcd3,0.865 (inactive)
20,GGUGAGAGGAAGGAAGAGATT against Pcsk7,2.54 (active)
21,GAGUGUGCAUUUUGUUAGUTT against Olfr136,0.763 (inactive)
22,CGUGCCAUAAUACACUAUCTT against Gng5,2.79 (active)

row,Sequence,z-score
1,GGAUUCUUCGCUCCAAUGATT against Pacs1,0.73 (inactive)
2,GGAAGAAGGAAGGUUCAGATT against Strm,-0.581 (inactive)
3,GGAAAAAAAGGUAGCUGGATT against Tspyl4,2.82 (active)
4,GCCUCAUCGUAUAUAAAAUTT against Atp5mpl,-1.64 (inactive)
5,GGCUAAUCACCAAUUUCUUTT against Derl2,-1.19 (inactive)
6,CCUGGAUCAGCAAUCCACATT against Lpxn,-0.503 (inactive)
7,GGUGUACUCUGUUCCCAUGTT against Psmb6,-1.54 (inactive)
8,GGCCGGUUAGCUAAUCAGATT against Armc10,2.03 (active)
9,GCAGAAAAACCUGUGAAAATT against Pcnp,1.57 (inactive)
10,GGAUAGCUGCCAACACUACTT against Baiap2l2,-0.689 (inactive)
11,GGAAUUAUUCAGCAAGACUTT against Cdrt4,-0.636 (inactive)
12,CGAUGUAAGGAAAGAAAGGTT against Cd14,-1.47 (inactive)
13,CGGCAGAUUGCUGCUUUGATT against Vmn2r122,2.73 (active)
14,GGUUUGAAUUCAAGUUCAUTT against Klhl5,0.616 (inactive)
15,GGAGCACUUUGUAUGGAACTT against Ube2q2,2.97 (active)
16,GCAACCAUUCUGGUAUUACTT against Zfp108,0.904 (inactive)
17,CCUUAUUGAGACGAAUACGTT against Fastkd1,-0.958 (inactive)
18,CCAAGCUAGUCCUCAAGCUTT against Snapc2,-1.16 (inactive)
19,GGCCUGAAGCAGCUUAUCUTT against Chad,-1.56 (inactive)
20,GGACCAGAAAUACAUUUUCTT against Arhgef2,-0.288 (inactive)
21,GCCAAGGUUAUCAUGAAUGTT against F13a1,-0.141 (inactive)
22,GGUACUCACAUCUCCAAAGTT against Zfp948,-0.881 (inactive)

row,Sequence,z-score
1,GCUCAUCGAGCCUGUACACTT against Med26,-0.296 (inactive)
2,GGUAUUUGCUGAACUGUUUTT against Ckmt1,-0.931 (inactive)
3,GGGUGAAGGUGAAUAUUUATT against Esm1,-1.12 (inactive)
4,GGAGGGAAGAAACAAUCUATT against Rnf40,0.497 (inactive)
5,CGACAGUUACUUGCCCAGATT against Rasgrp3,-1.36 (inactive)
6,GCUGACUGCCAAGGAUUUUTT against Ogn,-0.135 (inactive)
7,GGAUGAAUGGAGAACUGAATT against Afap1l1,-1.21 (inactive)
8,GGCCUCUUAUGUCAACCUGTT against Rpsa,-1.57 (inactive)
9,CCUUUUAGUGAAAAUAGCATT against A430010J10Rik,-0.924 (inactive)
10,GCCGUCUUGUGUGUAUCAATT against Olfr1342,-0.186 (inactive)
11,GGUUCUGAAAUGCAUGGAGTT against Rnf6,1.76 (inactive)
12,GGAUCAUCUAUACAGCACATT against Tgfb1i1,-1.85 (inactive)
13,GGAAGUCCAACUUCUUCCATT against Ebf4,-0.153 (inactive)
14,GGUCCGAAAGGCAGCUAUATT against Fcer1g,-2.17 (active)
15,GCCCGCCUAUUUGAAAGCATT against Zfp740,0.839 (inactive)
16,CGCUAAUCUUCGAAAACCUTT against Abcc12,-0.998 (inactive)
17,GCAGGAGGUUUAUACAGCCTT against Spata5,-0.969 (inactive)
18,GGUGGACAAGUUCAAAGCCTT against Atg4d,-1.56 (inactive)
19,CGCACCUUUCUUUGGAAUGTT against Rab1b,1.72 (inactive)
20,GGUAAUGAUCCAUUCACCATT against Ly75,-1.47 (inactive)
21,GGGAAUGGAGGUCCAGAUUTT against Spatc1l,-2.33 (active)
22,GCUUAGUCGGGAGAACUUUTT against Skp2,0.81 (inactive)

row,Sequence,z-score
1,GGUGGACCUGCACUUUACCTT against Fam135b,0.67 (inactive)
2,GGCCAAUAAUGUGUUUCGUTT against Cmpk2,-0.632 (inactive)
3,GCUUUUAGGCCUCCAAAAGTT against Lmnb2,1.15 (inactive)
4,GCAAACCUUCGGUCUUGCCTT against Cd5l,-0.364 (inactive)
5,GGUUUUGUCCAGAAGAAUATT against Kl,-0.574 (inactive)
6,GGUUUGUCAACAAGUGUCATT against Dicer1,-2.17 (active)
7,GGCUGUCAUCCAAGAACUUTT against Mtcp1,0.176 (inactive)
8,GCAAAACUUGGAACGAUUUTT against Ddx1,0.153 (inactive)
9,GCUCUCACCAUCAGAGAAATT against Trpc4,-0.12 (inactive)
10,GGGUUCGAGGAAAAGGAAGTT against Acsf3,0.65 (inactive)
11,GGCAGUGGUUAAAGGUUCCTT against Lrp6,2.27 (active)
12,GGAGAAAUAUGUAUGUACATT against Ece2,2.01 (active)
13,GGGAAGAACUGUGAUUAUUTT against Hspd1,0.625 (inactive)
14,GCCAUUUAUUGAAACUCGCTT against Becn1,-0.905 (inactive)
15,CGAAACUGGUCUUUAUACUTT against Tigd4,-1.27 (inactive)
16,CGAGAGUAGCUUGUUGCUGTT against Rhobtb3,0.359 (inactive)
17,GCCCACAGUCAUUAAACUATT against Nipal4,0.723 (inactive)
18,GGCACCAUAGAUGUUUGAGTT against Cyp4f16,-1.34 (inactive)
19,GCGAUCACAGACAUCAUUGTT against Rabgef1,-0.423 (inactive)
